Source: PubChem
HP1b binding inh: HTS for Inhibitors of HP1-beta Chromodomain Interactions with Methylated Histone Tails | Chromobox protein homolog 1 (Homo sapiens), P83916 | AlphaScreen HP1-beta / biotin-H3K9me3 peptide binding | Potency, µM (doses to about 114 µM), for the others: at the top dose activity change, negative = inhibition, actives largely listed as inhibitors | 390,000 tested, 0.56% active | AID 540317, 2011; further: potency means the concentration at half of the fitted maximal effect; nearly all actives have a fitted effect of over 70% in size
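Compound inhibition of the preformed complex between 50 nM HP1-beta and 50 nM biotinylated H3K9me3 peptide was read by AlphaScreen. Buffer was PBS pH 7.4 with 0.01% Tween-20. Incubations ran 30 min at room temperature, with 10 ug/mL donor/acceptor beads.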
PLK1 PBD block: qHTS for Inhibitors of PLK1-PDB (polo-like kinase 1 - polo-box domain): Primary Screen; AID 720504, 2013; 360,000 tested, 2.8% active; Serine/threonine-protein kinase PLK1 (Homo sapiens), P53350; Plk1 PBD binding of FITC phosphopeptide, fluorescence polarization; Potency, µM, for the others: max response, negative = inhibition, most hits filed as inhibitors; further: potency means the concentration at half of the fitted maximal effect; series mostly up to about 57 µM; on the % scale 0 is the no-effect control and ±100 the full control effect; nearly all actives have a fitted effect of over 65% in size
JMJD2A Tudor: qHTS Assay for Inhibitors of JMJD2A-Tudor Domain; Lysine-specific demethylase 4A (Homo sapiens), O75164; AlphaScreen JMJD2A-Tudor / H3K4me3 peptide binding; Potency, µM (highest dose often 114 µM), for inactives: at the highest dose activity change, negative = inhibition, hits mostly inhibitors; 390,000 tested, 4.4% active; further: potency means the concentration at half of the fitted maximal effect; on the % scale 0 is the no-effect control and ±100 the full control effect; nearly all actives have a fitted effect of over 50% in size
PI5P4K alpha inh: qHTS for Inhibitors of phosphatidylinositol 5-phosphate 4-kinase (PI5P4K). Phosphatidylinositol 5-phosphate 4-kinase type-2 alpha (Homo sapiens), P48426. PI5P4Kalpha enzyme, ADP-Glo luminescence, 60 min; hits give low values. max response, %. 330,000 tested, 1.2% active. AID 652105, 2013; active means max response of -50% or lower; inconclusive means between -30% and -50%; inactive means -30% or higher; further: value at the top dose of about 77 µM; on the % scale 0 is the no-effect control and ±100 the full control effect
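Human PI5P4Kalpha with substrate in 0.038 M HEPES pH 7.4, 0.28 mM EGTA, 0.1% CHAPS, 5% DMSO; reaction started with 5 microM ATP (final), 60 min at room temperature. ADP formed read by ADP-Glo luminescence.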
G9a block: qHTS Assay for Inhibitors of Histone Lysine Methyltransferase G9a. AID 504332, 2011. 350,000 tested, 8.8% active. Potency, µM (doses to about 102 µM), without a hit: at the top dose activity, negative = inhibition, most hits filed as inhibitors. Histone-lysine N-methyltransferase EHMT2 (Homo sapiens), Q96KQ7. G9a H3K9 monomethylation, AlphaScreen, 2 h; further: potency means the concentration at half of the fitted maximal effect; on the % scale 0 is the no-effect control and ±100 the full control effect; nearly all actives have a fitted effect of over 75% in size
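Step 1: enzyme (final 20 nM) with compound, 15 min RT. Step 2: substrate peptide 500 nM and SAM 20 uM, 2 h RT. Step 3: anti-H3K9me1 antibody and AlphaScreen beads, 10 min, then plate read.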
BAZ2B block: qHTS Assay for Inhibitors of BAZ2B; Bromodomain adjacent to zinc finger domain protein 2B (Homo sapiens), Q9UIF8; AlphaScreen BAZ2B-H3K14Ac peptide displacement; Potency, µM (series often up to 114 µM), for the others: at the top dose activity change, negative = inhibition, hits mostly inhibitors; 360,000 tested, 4.4% active; further: potency means the concentration at half of the fitted maximal effect; on the % scale 0 is the no-effect control and ±100 the full control effect; nearly all actives have a fitted effect of over 60% in size
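Complex of BAZ2B and biotin-H3K14Ac (50 nM apiece) forms over 30 min at RT, then faces library compounds up to 110 uM for another 30 min; AlphaScreen beads added, 20 min dark incubation, luminescence read.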
The depositor's hits bear a star; [ ] = dose if it differs, or a comment. A selection: hits, their analogues and other compounds. The true share with any hit is near 12%. Unless noted, the call rests on the fitted dose curve; in most records, active means well fitted curve in the direction sought with a large enough effect; inconclusive means small, poorly fitted or top-dose-only effect, or another doubt; inactive means no such curve, though single readings can be large; an effect the other way counts as inactive or inconclusive.

`COc1ccc(Br)cc1/C=C/C(=O)NC(=S)Nc1ccc(Cl)c(C(=O)O)c1` gave HP1b binding inh -5.4%, PLK1 PBD block -17.5%, JMJD2A Tudor -29.9%, PI5P4K alpha inh -10.2, G9a block 31.6µM* and BAZ2B block inconclusive.
COc1ccc(-c2ccc(CCC(=O)O)n2-c2cc(OC)ccc2OC)cc1 was read as PLK1 PBD block -10.4% and PI5P4K alpha inh -17.6.
For CCCC12CN3CC(C)(CN(C1)C3c1ccco1)C2=O (configuration not stated) the results were HP1b binding inh -2.1%, PLK1 PBD block 18.9µM*, JMJD2A Tudor 56.2µM*, PI5P4K alpha inh -7.4, G9a block 18.9% and BAZ2B block 1.3%.
Screening CCOc1ccc(S(=O)(=O)NCC(c2ccc(N(C)C)cc2)N2CCCC2)cc1 (configuration not stated) returned HP1b binding inh -9.5%, JMJD2A Tudor inconclusive, G9a block 20µM* and BAZ2B block 35.5µM*.
`COc1cc(/C=N/N2C(=O)CSC2=S)ccc1O` gave HP1b binding inh inconclusive, PLK1 PBD block -18.0%, JMJD2A Tudor -45.8%, PI5P4K alpha inh -50.6*, G9a block -15.4%[12.7 µM] and BAZ2B block inconclusive.
CCOc1ccccc1NC(=O)CSc1ccc(-c2ccco2)nn1 was read as HP1b binding inh 6.2%, PLK1 PBD block -19.6%, JMJD2A Tudor -31.9%, PI5P4K alpha inh -20.2, G9a block 25.1µM* and BAZ2B block inconclusive.
Screening O=C(NCc1ccccc1F)C1CCCN(C(=O)N2CCOc3ccccc32)C1 (configuration not stated) returned HP1b binding inh 1.2%, JMJD2A Tudor -20.4%, G9a block inconclusive and BAZ2B block 0.3%.
`CCCCCn1c(=O)[nH]c2cc(C(=O)NCc3ccc(F)cc3)ccc2c1=O` gave HP1b binding inh 19.6%, JMJD2A Tudor -1.7%, G9a block 7.1%[59 µM] and BAZ2B block 2.1%.
`Nc1ccc(Oc2ccc3nc(-c4ccccc4)c(-c4ccc([N+](=O)[O-])cc4)nc3c2)cc1` gave HP1b binding inh -35.8%, PLK1 PBD block -3.7%, JMJD2A Tudor inconclusive, PI5P4K alpha inh 11.4, G9a block 31.6µM* and BAZ2B block inconclusive.
For CC1(c2nnc(-c3cccc(Cl)c3)o2)CC(c2ccc(OC(F)(F)F)cc2)=NO1 (configuration not stated) the results were HP1b binding inh 57.0%, PLK1 PBD block -5.1%, JMJD2A Tudor 19.6%, PI5P4K alpha inh 5.9 and BAZ2B block -5.4%.
For N#CC1(NC(=O)CN2C(=O)NC(Cc3c[nH]c4ccccc34)C2=O)CCCCC1 (configuration not stated) the results were HP1b binding inh 12.0%, PLK1 PBD block -5.5%, JMJD2A Tudor -6.9% and PI5P4K alpha inh 5.9.
Screening O=c1[nH]c(/C=C\c2cccc(O)c2)nc(O)c1[N+](=O)[O-] returned HP1b binding inh 34.9%, PLK1 PBD block 3.7%, JMJD2A Tudor -2.0%, PI5P4K alpha inh -81.4*, G9a block -74.3% and BAZ2B block 4.9%.
O=C(c1ccc(OC2CCN(Cc3ccccc3C(F)(F)F)CC2)cc1)N1CCCCC1 was read as HP1b binding inh 8.4%, PLK1 PBD block -4.4%, JMJD2A Tudor -17.8%, PI5P4K alpha inh 14.6, G9a block inconclusive and BAZ2B block -14.3%.
COc1ccccc1NC(=O)CC1Sc2ccc(C(F)(F)F)cc2NC1=O (configuration not stated) was read as HP1b binding inh 37.7%, JMJD2A Tudor -9.8%, G9a block 0.6%[59 µM] and BAZ2B block 2.6%.
Screening CCOc1ccccc1NC(=O)Cn1nnc2sc(-c3ccccc3)cc2c1=O returned HP1b binding inh 20.8%, JMJD2A Tudor -28.6%, G9a block -0.4%[59 µM] and BAZ2B block -15.0%.
`O=C(CN1CCCCC1)NCC(=O)Nc1ccc(F)c(F)c1F` gave HP1b binding inh 46.7%, PLK1 PBD block 1.1%, JMJD2A Tudor 3.8%, PI5P4K alpha inh 2.0, G9a block -2.5%[2.33 µM] and BAZ2B block 2.1%.
For CCC1CN(C(=O)N2CCC(C(=O)N3CCN(c4ccccc4F)CC3)CC2)c2ccccc2O1 (configuration not stated) the results were HP1b binding inh 27.1%, JMJD2A Tudor -5.9%, G9a block -27.4%[59 µM] and BAZ2B block inconclusive.
CCC(C)(C)n1nnnc1C(c1ccc(OC)c(OC)c1)N1CCN(c2ccc(OC)cc2)CC1 (configuration not stated) was read as HP1b binding inh -18.8%, PLK1 PBD block 1.6%, JMJD2A Tudor 28.2µM*, PI5P4K alpha inh -1.2, G9a block 11.2µM* and BAZ2B block 50.1µM*.
Screening CCN(CC)c1ccc(NC(=O)c2ccc3c(c2)OCO3)cc1 returned HP1b binding inh inconclusive, PLK1 PBD block -0.5%, JMJD2A Tudor inconclusive, PI5P4K alpha inh -2.4, G9a block 6.31µM* and BAZ2B block 44.7µM*.
For Cc1cc2c(s1)c1cnn(Cc3cc(F)ccc3C)c(=O)c1n2C the results were JMJD2A Tudor -5.5%.
Screening C=CCn1c(SCCN2CCCCC2)nc2c1c(=O)[nH]c(=O)n2C returned HP1b binding inh 28.7%, PLK1 PBD block -8.1%, JMJD2A Tudor -14.3%, PI5P4K alpha inh 8.6, G9a block inconclusive and BAZ2B block 9.9%.
For CCOc1ccc(Oc2ccc(Cl)cc2N)cc1 the results were HP1b binding inh 46.5%, PLK1 PBD block -1.7%, JMJD2A Tudor 1.4%, PI5P4K alpha inh -2.9, G9a block 50.1µM* and BAZ2B block inconclusive.
Screening COc1ccc(/C=C/C(=O)Nc2cc(C)on2)cc1 returned HP1b binding inh inconclusive, PLK1 PBD block 29.9µM*, JMJD2A Tudor inconclusive, PI5P4K alpha inh -16.6, G9a block 8.4%[59 µM] and BAZ2B block 4.1%.
`COc1cc(/C=C2\C(=O)N(c3ccc(S(N)(=O)=O)cc3)N=C2C)ccc1OC(=O)c1ccco1` gave HP1b binding inh 2.9%, PLK1 PBD block 3.77µM*, JMJD2A Tudor inconclusive, PI5P4K alpha inh -1.1, G9a block inconclusive and BAZ2B block inconclusive.
`O=C(Cn1c(=O)nc(-c2ccccc2)c2ccccc21)NCCc1ccc(Cl)cc1` gave HP1b binding inh 40.8%, JMJD2A Tudor 1.3%, G9a block 18.1%[59 µM] and BAZ2B block -1.1%.
CC1CCCCC1N1CCN(C(=O)c2cccc(F)c2)CC1 (configuration not stated) was read as HP1b binding inh inconclusive, PLK1 PBD block -4.9%, JMJD2A Tudor 39.8µM*, PI5P4K alpha inh -6.2, G9a block inconclusive and BAZ2B block inconclusive.
